The list is not random: actives were taken first. Their share in the collection is about 12%.
Pf growth 96h – P. falciparum growth inhibition at 96 hour, primary screen for plastid delayed-death inhibitors; P. falciparum luciferase reporter growth, 96 h; hit rate 6.9% among 320,000; AID 504834; Potency, µM (series often up to 28.7 µM), hits mostly inhibitors
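Delayed-death screen, second-generation endpoint: infected erythrocytes, 2% hematocrit, 0.05% parasitemia final; 96 hours at 37 C, 5% CO2; luciferase detection reagent; luminescence decrease equals reduced growth.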
SARS PLP yeast – inhibitors of SARS-CoV papain-like protease in yeast; S. cerevisiae expressing SARS-CoV PLpro, growth rescue; AID 485353; Potency, µM (doses to about 32.9 µM), actives largely listed as activators; hit rate 0.19% among 330,000; calls by dose curve; further: nearly all actives have a fitted effect of over 55% in size
Pf growth 48h – inhibits P. falciparum growth in the first generation, 48 h; Potency, µM (titrated, usually from 28.7 µM), usual class: inhibitors; hit rate 5.9% among 310,000; P. falciparum luciferase growth in erythrocytes, 48 h
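Compounds are pin-transferred into medium, infected erythrocytes (2% hematocrit, 0.1% parasitemia final) are added, and plates sit one parasite generation at 37 C in 5% CO2. Detection reagent is then added and luminescence measured.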
HCV inh – inhibitors of hepatitis C virus infection; Potency, µM (doses to about 41.8 µM), usual class: inhibitors; Huh7.5.1 HCVcc-Cre infection, luciferase reporter, 44 h; hit rate 3.4% among 340,000; AID 651820
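Infectious HCV cell culture screen: compound-treated cells (1,000/well, pre-plated 4 h) are infected with HCVcc-Cre at roughly 0.5 moi and grown 44 h. Infection is quantified by luciferase signal after 15 min substrate incubation at room temperature.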
NS1 inh – inhibitors of influenza NS1 protein function. Potency, µM (series often up to 46.1 µM). hit rate 0.4% among 270,000; calls by dose curve; further: actives are rising curves; nearly all actives have a fitted effect of over 50% in size
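OD600 was taken as the measure of yeast growth restored by compound in an NS1-expressing S. cerevisiae strain. Cells had been washed out of glucose medium and diluted 1:100 into galactose -URA medium, pH 6.0.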
AMA1 RON2 block – disrupts binding of P. falciparum AMA1 to RON2; AID 720542; Potency, µM (doses to about 58.2 µM), usual class: inhibitors; AlphaScreen AMA1-biotinylated RON2 peptide binding; hit rate 0.2% among 360,000; further: nearly all actives have a fitted effect of over 45% in size
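AMA1 (3D7) with his tag at 25 nM final met compounds first, then biotinylated RON2 peptide at 25 nM; detection used donor plus acceptor beads, 10 µg/mL apiece, read by AlphaScreen after 30 min at room temperature.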
A number is an active result; 0 = inactive; ? = inconclusive; - = not tested or not shown; [ ] = remark or other dose. Unless noted, the call rests on the fitted dose curve; in most records, active means well fitted curve in the direction sought with a large enough effect; inconclusive means small, poorly fitted or top-dose-only effect, or another doubt; inactive means no such curve, though single readings can be large; an effect the other way counts as inactive or inconclusive.

SMILES	Pf growth 96h	SARS PLP yeast	Pf growth 48h	HCV inh	NS1 inh	AMA1 RON2 block
Cc1cc(C)cc(NC(=O)Cn2nnc(C(=O)NCc3ccc4c(c3)OCO4)c2N)c1	0.1µM	0	0	0	0	0
CC1(C(=O)NCc2cccc3ccccc23)CCN1Cc1ccccc1OC(F)F (stereo not drawn)	-	-	-	-	-	0
Cc1ccc(NC(=O)C[n+]2cc(-c3ccc(C)cc3)n3c2CCC3)cc1	1.9µM	0	6.6µM	?	0	0
Fc1ccc(NC(=S)N2CCCN(c3ccc(C(F)(F)F)cn3)CC2)c(F)c1	?	0	10.4µM	0.501µM	0	0
CCCCCCn1cc(CN2CC(N3CCN(CCO)CC3)CS2(=O)=O)nn1 (stereo not drawn)	-	-	-	-	-	0
O=C(CCCCC(=O)NN=Cc1ccc(Cl)cc1)NN=Cc1ccc(Cl)cc1	-	-	-	?	-	0
Oc1ccc(Oc2ccc(Oc3ccc(O)cc3)cc2)cc1	0	0	0	0	0	0
C=C(C)CNC(=S)N/N=C(\C)c1ccc(-n2ccnc2)cc1	5.9µM	0	-	0	0	0
COc1cccc(NCc2cc(=O)oc3cc(C)c(C(C)C)cc23)c1	?	0	?	10µM	0	0
Cc1ccccc1NC(=O)CN1CCN(C(=O)c2ccco2)CC1	0	0	?	0	0	0
Cc1cccc(N2CCN(C(=O)c3ccncc3)CC2)c1C	0	0	0	?	0	0
CCN1C(=NCCc2cccs2)N[C@@H](c2cccs2)C(C(=O)OC)=C1C	?	0	7.4µM	0	0	0
C[C@@H]1CN([C@H](C)CO)C(=O)c2c(c3ccccc3n2C)-c2ccccc2CO[C@H]1CN(C)C(=O)Nc1ccccc1	-	-	-	-	-	0
COc1ccc(-c2cn3c(C)c(C(=O)Nc4ccncc4)sc3n2)cc1	?	0	-	4.47µM	0	0
CC(C)CNC(=O)C(=O)NCCC1CCCCN1S(=O)(=O)c1cccs1 (stereo not drawn)	0	0	0	0	-	0
Cc1ccc(CN2CC(C(=O)Nc3nnc(SCc4c(Cl)cccc4Cl)s3)CC2=O)cc1 (stereo not drawn)	?	0	0	0	?	0
Cc1ccc(S(=O)(=O)N2CCN(C(=O)c3cc4c(C)nn(-c5ccccc5C)c4s3)CC2)cc1	3.3µM	0	4.7µM	?	?	0
CCn1c(=NC(=O)C2COc3ccccc3O2)sc2c(OC)ccc(OC)c21 (stereo not drawn)	0	0	0	11µM	0	0
CN(C[C@H](Cc1ccccc1)N(C[C@H](Cc1ccccc1)N(CCc1cc(C(F)(F)F)cc(C(F)(F)F)c1)N=O)N=O)N=O	4.1µM	0	?	0	0	0
Cn1cc(CN(CCCN2CCOCC2)C(=S)Nc2cccc(Cl)c2)c2ccccc21	?	0	0	8.9µM	0	?
Cc1nn(-c2ccccc2)c(Cl)c1/C=N/NC(=O)CNC(=O)c1ccccc1Cl	1.9µM	0	0	?	0	0
O=C(c1ccco1)N1N=C(c2ccc(Br)cc2)CC1c1ccco1 (stereo not drawn)	?	0[6.58 µM]	?	?	-	0
COc1ccc(C(=S)N2CCN(c3ccccc3C)CC2)cc1	8.3µM	0	?	?	0	0
c1ccc(-c2csc(-n3cccn3)n2)cc1	0	0	0	0	-	0
COc1ccc(Cl)cc1C(=O)NCC(c1ccco1)N1CCCC1 (stereo not drawn)	4.1µM	0	?	?	0	0
SMILES	Pf growth 96h	SARS PLP yeast	Pf growth 48h	HCV inh	NS1 inh	AMA1 RON2 block
COc1ccc(F)cc1S(=O)(=O)NCc1cc(=O)n(C)c(=O)n1C	0	0	0	0	0	0
O=C(CSc1n[nH]c(=O)n1Cc1ccccc1)Nc1ccc(F)c(F)c1F	0	0	0	?	0	0
CC(C)CCOP(=O)(c1ccc(N(C)C)cc1)C(O)c1ccccc1F (stereo not drawn)	?	0	2.9µM	0	0	0
CC(c1ccncn1)N(C)C(=O)c1ccc2oc(Cc3ccccc3)nc2c1 (stereo not drawn)	0	0	0	0	0	0
COc1ccc(-c2oc(=O)n(C)c2-c2ccc(OC)cc2)cc1	?	0	?	0	0	0
COc1ccc(NC(=O)Cn2nnc(C(=O)NCc3ccc(C)cc3)c2N)cc1OC	0	?	0	0	0	0
COc1cccc([C@@H]2Oc3ccc(Br)cc3C(=O)[C@H]2OC(=O)NC2CCCC2)c1	0	0	0	0[8.37 µM]	0	0
Cc1ccc2cc(C#N)c(NCCNC(=O)C3CC3)nc2c1C	0	0	?	10µM	0	0
O=C(CNC(c1ccccc1)c1ccccc1)Nc1cc([N+](=O)[O-])ccc1Cl	13.1µM	0	?	0	0	0
COc1cc(NC(=O)c2cccs2)c(OC)cc1NC(=O)Cc1ccccc1	?	0	0	35µM	0	0
CCOc1cc(/C=N/NC(=O)CN2CCOCC2)ccc1OCc1ccccc1	?	0	?	?	0	0
Nc1c(C(=O)NC2CCCC2)c2nc3ccccc3nc2n1CC1CCCO1 (stereo not drawn)	0	0	10µM	0	0	0
Cc1cc(C)cc(-n2nnc(C(=O)NCc3ccc(Cl)cc3)c2N)c1	0	0	?	?	0	0
CCCCCCCCN1C(=O)[C@H](CC(=O)NCCCN2CCCC2=O)C[C@@]2(C(=O)OC)CC(C)(C)CC=C12	-	-	-	-	-	0
CC(=O)c1ccc(C(=O)N2CCc3c([nH]c4ccccc34)C2c2ccccn2)s1 (stereo not drawn)	?	0	?	0	0	?
CCCOc1ccc(S(=O)(=O)n2cc(F)c(=O)[nH]c2=O)cc1	?	0	0	0	0	0
COc1cc(CNc2ncnc3c2ncn3[C@H]2CN(Cc3cccc4ccccc34)C[C@@H](CO)O2)cc(OC)c1OC	-	-	-	-	-	0
CCOCCn1c(CN(Cc2ccccc2)Cc2ccccc2)nc2c1c(=O)n(C)c(=O)n2C	1.3µM	0	-	?	0	0
O=c1c(-c2ccc(Cl)cc2)coc2c(CN3CCCCC3)c(O)ccc12	0	0	2.94µM	0	0	0
COc1ccc(N2CCN(CC(O)COc3ccc(F)cc3)CC2)cc1 (stereo not drawn)	0	0	0[0.00184 µM]	0	0	0
COc1ccc2cc3cc(C(=O)NCCN4CCc5ccccc5C4)sc3nc2c1	2.6µM	0	?	0	0	0
COc1cc(/C=N\NC(=O)CN2CCOCC2)ccc1OCC(=O)Nc1ccc(C)c(C)c1	9.28µM	0	?	0	0	0
CCc1nnc(NC(=O)c2cc(Cl)ccn2)s1	5.9µM	0	?	0	0	0
Brc1cc2c(cc1C1Nc3ccccc3C3C=CCC31)OCO2 (stereo not drawn)	0	0	?	0	0	0

Screens as filed in PubChem.
